The term inhibition denotes the drop in the measured response relative to a control, in per cent.

The results in this text go back to PubChem BioAssay AID2291 (The Scripps Research Institute Molecular Screening Center, 2010).

The whole screen tested about 16,000 compounds, of which about 75 (0.5%) were called active. Cut-off read from the data, not from the text of the source: active = inhibition above about 30%; inactive = the rest. The list comes from a sample in which actives are over-represented; it also holds similar structures and randomly drawn compounds.

Chain of Protein phosphatase methylesterase 1 (Homo sapiens) (Q9Y570 whole entry, looked up): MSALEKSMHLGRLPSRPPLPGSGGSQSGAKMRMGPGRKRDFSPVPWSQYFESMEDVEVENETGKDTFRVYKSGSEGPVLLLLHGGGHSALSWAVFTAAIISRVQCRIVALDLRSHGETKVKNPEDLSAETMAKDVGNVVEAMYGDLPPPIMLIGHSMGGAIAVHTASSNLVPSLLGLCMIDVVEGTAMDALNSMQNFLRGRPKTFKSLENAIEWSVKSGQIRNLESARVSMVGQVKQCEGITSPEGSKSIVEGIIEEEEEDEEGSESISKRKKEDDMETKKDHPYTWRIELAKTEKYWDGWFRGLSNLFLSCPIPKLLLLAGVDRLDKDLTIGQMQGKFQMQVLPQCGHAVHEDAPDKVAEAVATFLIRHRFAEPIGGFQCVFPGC

The assay has as its target Protein phosphatase methylesterase 1 (Homo sapiens) (UniProt Q9Y570). Briefly: inhibitors of human PME-1 in Maybridge library (AID 2291). The following applies: recombinant PME-1, FP-Rh probe fluorescence polarization; at 9 µM; active compounds read high.
Take `O=C1CC(c2ccccc2)C(=O)N1Cc1cccs1` (centres undefined): the inhibition is -0.212% (inactive).

Turning to `CC(=O)N1CCc2cc(NC(=S)Nc3ccccc3Cl)ccc21`, the inhibition is -0.615% (inactive).

Turning to `COc1c(Br)cc(C#N)cc1Br`, the inhibition is 7.88% (inactive).

Turning to `NNC(=O)c1cc2ccccc2s1`, the inhibition is 7.18% (inactive).

For the compound `O=C1c2ccc3c4c(ccc(c24)C(=O)N1c1ccccc1)C(=O)N(c1ccccc1)C3=O`, the inhibition was 5.87% (inactive).

For the compound `COc1cccc(/C=N/NC(=S)Nc2cc(C(F)(F)F)cc(C(F)(F)F)c2)c1O`, the inhibition was 5.97% (inactive).

As to `COC(=O)c1cc(S(=O)(=O)NCc2csc(-c3cccs3)n2)oc1C`, the inhibition is -1.1% (inactive).

With `COC(=O)c1cnc(Oc2ccc(N)cc2)cc1C(F)(F)F`, the inhibition was 0.526% (inactive).

Turning to `O=C(NCc1ccc2c(c1)OCO2)c1cccc2c1OCCCO2`, the inhibition was -4.73% (inactive).

Turning to `CCCCc1c(COC)nc(-c2ccc(Cl)cc2)[nH]c1=O`, the inhibition is 2.14% (inactive).

For the compound `Clc1ccc(C2=NN(Cc3ccccc3)CC2)s1`, the inhibition was 2.04% (inactive).

Turning to `CS/C(N)=N/N=C/c1cccs1`, the inhibition was 1.26% (inactive).

In the case of `O=c1[nH]c2ccccc2c(=O)n1CCSc1ccc(Cl)cc1`, the inhibition was -0.818% (inactive).

Regarding `NNC(=O)c1csc(-c2ccc(C(F)(F)F)cn2)n1`, the inhibition is 4.74% (inactive).

As to `CSc1nccc(-c2ccc(S(=O)(=O)n3nc(C)c(Br)c3C)s2)n1`, the inhibition was -1.68% (inactive).

Take `CCOC(=O)CNC(=O)CCc1cc(OC)c(OC)c(OC)c1`: the inhibition was 6.62% (inactive).

For the compound `CCCN(CCC)S(=O)(=O)c1ccc(C(=O)O/N=C(\C)c2ccccc2O)cc1`, the inhibition is 0.391% (inactive).

With `CSc1nc(N)c2ccccc2n1`, the inhibition is 4.47% (inactive).

For `O=C(NC(=S)Nc1nc(-c2ccc(Cl)cc2)cs1)C1CC1`, the inhibition was -13.9% (inactive).

On to `Cc1ccc2oc(=O)n(CC/C(N)=N/OC(=O)c3ccc(C(F)(F)F)nc3C)c2c1`, for which the inhibition was 4.33% (inactive).

With `COc1ccc(-c2nnc(SCC(O)C(F)(F)F)n2-c2cccc(OC)c2)cc1` (centres undefined), the inhibition was 1.14% (inactive).

Regarding `CSc1c(C#N)c(N)nc(SCC(=O)c2ccc(OC(F)F)cc2)c1C#N`, the inhibition was -10.3% (inactive).

`CCCCc1ccc(-n2c(-c3ccc(F)cc3)coc2=O)cc1`: the inhibition was 2.07% (inactive).

Turning to `CCOC(=O)C1=C(C)NC(=O)NC1c1ccc(-c2cccc([N+](=O)[O-])c2)o1` (centres undefined), the inhibition is -24.2% (inactive).

For `Cn1c(=O)c(/C(N)=N/OC(=O)c2ccccc2Cl)cn(-c2ccccc2)c1=O`, the inhibition is -0.69% (inactive).

In the case of `CCOC(=O)N/N=C(\C)c1cccc(NC(C)=O)c1`, the inhibition is -0.548% (inactive).

Regarding `O=C(Oc1ccccc1N1CCCCC1)c1sc2ccccc2c1Cl`, the inhibition is -0.751% (inactive).

`CCCCCCCCc1ccc(C(=O)O)cc1`: the inhibition is 1.13% (inactive).

Turning to `N#CC(Cc1ccccc1)Sc1ccccc1` (centres undefined), the inhibition was 3.19% (inactive).
